Results filed as inconclusive are left out. Activity calls are given as the source filed them. Calls follow the shape of the dose curve; as a rule, active = well fitted inhibition curve with a large enough effect; inconclusive = small, poorly fitted or top-dose-only effect; inactive = flat fitted curve, though single readings scatter.
The molecules below were run on CRL-7250 (assay: Cytotoxic Profiling of Annotated Libraries Using Quantitative High-Throughput Screening (AID 1296008; also: nearly all actives have a fitted effect of over 60% in size)). Details: Five cell lines viability, CellTiter-Glo ATP luminescence, 48-72 h; max response: hits give low values.
How it was run: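 Cytotoxicity was measured as CellTiter-Glo ATP luminescence, read after 10 min at room temperature. Compound treatment of the cells lasted 48 or 72 hr at 37 degrees Celsius in a qHTS format.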
% is scaled to controls: 0 for no effect and ±100 for the full control effect; potency is read from the fitted curve at half-maximal effect.

Compound	max response	Potency	outcome
C[C@@H]1CC[C@@]2(OC1)O[C@H]1C[C@H]3[C@@H]4CC=C5C[C@@H](O)CC[C@]5(C)[C@H]4CC[C@]3(C)[C@H]1[C@@H]2C	3.2% (inactive)		
O=C(Nc1nc2ccccc2n1CCc1ccccc1)c1ccccc1	1.35% (inactive)		
COC1C(=O)CCC2(CO2)C1(O)C1(C)OC1CC=C(C)C (stereo not drawn)	-21.3% (inactive)		
CN(C)C/C=C/C(=O)Nc1cc2c(Nc3ccc(F)c(Cl)c3)ncnc2cc1OC1CCOC1 (stereo not drawn)		11.6 µM (active)	
CC(=O)C=C=C1C(C)(C)CC(O[C@@H]2O[C@H](CO)[C@@H](O)[C@H](O)[C@H]2O)CC1(C)O (stereo partly drawn)			inactive
CC[C@@](C)(Nc1ccnc(-c2c[nH]c3ncccc23)n1)C(=O)NCC(F)(F)F			inactive
O=C1NC2CCc3nc4ccccc4c(=O)n3C2=Nc2ccccc21 (stereo not drawn)	2.4% (inactive)		
O=[N+]([O-])c1cn2c(n1)OCC(OCc1ccc(OC(F)(F)F)cc1)C2 (stereo not drawn)	-10.3% (inactive)		
COc1cc(N2CCOCC2)ccc1Nc1ncc(Cl)c(Nc2ccccc2NS(C)(=O)=O)n1	-96.5% (inactive)		
C[C@@H]1C[C@@H]([C@@H](O)C(C)(C)O)O[C@H]2C[C@@]3(C)C(=C12)C[C@H](O)[C@H]1[C@@]2(C)CCC(=O)C(C)(C)C2CC[C@@]13C (stereo partly drawn)	0.566% (inactive)		
Clc1cc2c(NC3CCCC3)nnc(-c3ccncc3)c2cc1Cl	-13.3% (inactive)		
COc1cc2ncnc(N3CCC(Oc4cnc5ccccc5n4)C3)c2cc1OC (stereo not drawn)		6.51 µM (active)	
CC(C)(O)/C=C/C1=CC(=O)[C@@](C)(O)C[C@H]1O	-5.51% (inactive)		

— PubChem BioAssay (NCATS)
